Source: PubChem BioAssay (EPA / NIEHS)
Values joined by “and” are separate entries in the source; they are usually repeats but may differ in a detail not shown here. Equal values may be shown once. Records with an inconclusive call do not appear. Where a structure was tested more than once in an assay, its records may differ in their call. Active and inactive are the calls of the source. How the source made its calls: active means hit-call score of the fitted dose curve at least 0.9, where 1 is the maximum; inconclusive means response in the unintended direction; inactive means score below 0.9.

These compounds were tested against chicken Estrogen Receptor (ERa), ESR1 (gene 396099) (UniProt P06212) (assay: ATG_chERa_XSP2: Attagene TRANS-FACTORIAL Multi-Species (XSP2) HepG2 Assay for chicken Estrogen Receptor (ERa) (AID 2283817);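 further: actives raise reporter signal above DMSO so AC50 reflects ER activation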).
Method: ATG_XSP2_multi-species_TRANS is a cell-based, multiplexed assay created by modifying the existing Attagene TRANS-FACTORIAL system to include a panel of nuclear receptors from some or all the following species: human (Homo sapiens), mouse (Mus musculus), frog (Xenopus laevis), zebrafish (Danio rerio), chicken (Gallus gallus), and turtle (Chrysemys picta). The ECOTOX-FACTORIAL format uses HepG2, a human liver cell line, with measurements taken at 24 hours after chemical dosing in a 24-well plate. Xsp2 included 3 nM 6-alpha-fluorotestosterone and 1.5 nM norgestrel to stimulate the androgen receptor.ATG_chERa_XSP2 is one of 29 assay components measured or calculated from the ATG_XSP2_multi-species_TRANS assay. It is designed to make measurements of mRNA induction, a form of inducible reporter, as detected with fluorescence intensity signals by Reverse transcription polymerase chain reaction (RT-PCR) and Capillary electrophoresis technology.The assay endpoint ATG_chERa_XSP2 was analyzed in the positive analysis fitting direction relative to DMSO as the negative control and baseline of activity. Using a type of inducible reporter, measures of mRNA for gain-of-signal activity can be used to understand the reporter gene at the transcription factor-level as they relate to the gene ER. Furthermore, this assay endpoint can be referred to as a primary readout, because this assay has produced multiple assay endpoints where this one serves a reporter gene function. To generalize the intended target to other relatable targets, this assay endpoint is annotated to the nuclear receptor intended target family, where the subfamily is steroidal.
Human liver HepG2 cells are transiently transfected with multiple reporter transcription units (MRTUs) in 6-well plates using FuGene 6 reagent (Roche; 3 ml FuGene/1 mg DNA). The MRTU constructs are regulated by a cis-regulating element (promoter). […] A major difference between the CIS and TRANS system is that in CIS activities of endogenous TFs are measured, whereas the TRANS assay evaluates changes in activities of exogenous, chimeric NR-Gal4 proteins. […] At the end of 24 hour incubation, total RNA was isolated using TriZol reagent (Invitrogen). The isolated RNA is then reverse-transcribed using oligo(dT) primer and Mo-MLV reverse transcriptase (Invitrogen) with DNAse I (Ambion) treatment for 30 min. The one-tenth of the produced cDNA was amplified by PCR using Taq DNA polymerase (Invitrogen) and two reporter sequence-specific primers. The PCR products were fluorescently labeled by primer extension with 6-arboxyfluorescein (6-FAM) 5'-labeled reporter sequence-specific primer (2 min at 95 C, 20 s at 68 C and 10 min at 72 C) and these products were digested with 5U of HpaI (New England Biolabs) for 2h at 37 C. The fragments were purified using Qiaquick PCR columns (Qiagen), analyzed on an ABI 3130xL genetic analyzer (Applied Biosystems) with peak positions identified by using a set of X-rhodamine (ROX)-labeled MapMarker1000 molecular weight standards (BioVentures). The raw capillary electrophoresis data was processed using Attagraph software (Attagene).

Sequence of chicken Estrogen Receptor (ERa), ESR1 (gene 396099) (P06212 whole entry, looked up): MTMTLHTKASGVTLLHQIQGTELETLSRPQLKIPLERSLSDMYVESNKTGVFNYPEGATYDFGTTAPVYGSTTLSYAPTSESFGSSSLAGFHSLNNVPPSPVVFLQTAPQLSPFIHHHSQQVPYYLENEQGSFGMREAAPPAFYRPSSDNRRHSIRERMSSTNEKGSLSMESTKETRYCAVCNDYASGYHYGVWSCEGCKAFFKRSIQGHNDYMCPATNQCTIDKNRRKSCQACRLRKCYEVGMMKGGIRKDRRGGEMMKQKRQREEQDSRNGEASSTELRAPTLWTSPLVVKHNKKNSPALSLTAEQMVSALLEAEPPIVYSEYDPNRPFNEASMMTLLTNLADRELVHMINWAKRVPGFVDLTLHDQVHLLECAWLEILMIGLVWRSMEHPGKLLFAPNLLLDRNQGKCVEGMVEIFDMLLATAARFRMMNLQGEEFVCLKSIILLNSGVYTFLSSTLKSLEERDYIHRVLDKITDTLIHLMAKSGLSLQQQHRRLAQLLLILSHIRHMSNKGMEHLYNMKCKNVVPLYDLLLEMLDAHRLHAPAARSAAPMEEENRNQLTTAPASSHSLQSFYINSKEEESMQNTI

**Q.** How did the AC50 turn out when COP(=S)(OC)Oc1ccc(SC)c(C)c1 was run?
**A.** The AC50 was 27.5 µM (active).

**Q.** How did the AC50 turn out when O=C(O)C(F)(F)C(F)(F)C(F)(F)C(F)(F)C(F)(F)C(F)(F)C(F)(F)F was run?
**A.** The AC50 was 37.9 µM (active).

**Q.** Which outcome does the source give for O=S(=O)(O)C(F)(F)C(F)(F)C(F)(F)C(F)(F)C(F)(F)C(F)(F)C(F)(F)C(F)(F)F here?
**A.** The outcome was “inactive”.

**Q.** For CC1(C)C(C=C(Cl)Cl)C1C(=O)OC(C#N)c1ccc(F)c(Oc2ccccc2)c1 (configuration not stated), which outcome is on record?
**A.** The outcome was “inactive”.

**Q.** For Oc1ccc(Cl)cc1Cc1ccccc1, which outcome is on record?
**A.** The outcome was “inactive”.

**Q.** How did the outcome turn out when CCCN(CCOc1c(Cl)cc(Cl)cc1Cl)C(=O)n1ccnc1 was run?
**A.** The outcome was “inactive”.

**Q.** How did the AC50 turn out when CC(C)(C)C(O)/C(=C\c1ccc(Cl)cc1Cl)n1cncn1 (configuration not stated) was run?
**A.** Its AC50 is 16 µM (active).

**Q.** And the outcome?
**A.** The outcome was “inactive”.

**Q.** For COP(=S)(OC)Oc1ccc([N+](=O)[O-])cc1, which AC50 is on record?
**A.** The AC50 was 27.7 µM (active) and 20.6 µM (active).

**Q.** CCCN(CCC)c1c([N+](=O)[O-])cc(C(F)(F)F)cc1[N+](=O)[O-] was tested. Which outcome did it give?
**A.** Its outcome is “inactive”.

**Q.** How did the AC50 turn out when Oc1cc(Cl)ccc1Oc1ccc(Cl)cc1Cl was run?
**A.** Its AC50 is 7.48 µM (active).

**Q.** Which outcome does the source give for O=S1OCC2C(CO1)C1(Cl)C(Cl)=C(Cl)C2(Cl)C1(Cl)Cl (configuration not stated) here?
**A.** Its outcome is “inactive”.
